Measurements: PubChem BioAssay (NCI)
“And” between values parts separate entries of the source, which are not always exact repeats. Identical values can stand only once. Compounds without any hit were thinned out: in the full panel of roughly 83,000, 20% have a hit.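 Note: values are percent growth. 100 is the growth of untreated cells, values between 100 and 0 indicate rising inhibition; between -100 and 0 indicates cell death.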 A number with no mark means an inactive call. The source made the active and inactive calls. The calls were made as follows: active = growth percent below 10; inactive = the rest.

System: MDA-MB-468 breast
Test: NCI-60 one-dose screen, 48 h (100 = growth as untreated, 0 = no growth, -100 = all killed)
Details: 10 µM unless noted

SMILES	growth
Cc1cc(C)nc(SCC(=O)Nc2cccc(N=Cc3ccccc3O)c2)n1	87.8%
COc1cccc(CNc2c3ccccc3nc3ccccc23)c1	13.6%
CCOP(C)(=O)/C(Cc1ccc(OC)c(OC)c1)=N\O (stereo not given)	96.5%
COc1cccc2c1C=C1CCCCC3=Cc4c(OC)cccc4OC13O2	19%
COc1ccc(/C=C/C(=O)c2cc3c(N)c(C(=O)Nc4ccccc4C)sc3nc2C)cc1	16.3%
CCCCNC(=O)c1ccc(OCC)cc1	117%
COc1cc(N)ccc1Nc1c2ccccc2nc2ccccc12	92.4%
Nc1c(C(=O)Nc2cccc(F)c2)sc2nc3c(cc12)C(=O)CCC3	33.2%
c1cc2ccc3cc2cc1CNCCOCCNCc1ccc2ccc(cc2c1)CNCCOCCNC3	-68% (active)
Cc1ccc(Cl)cc1NC(=O)c1cc2ccccc2cc1O	-58.7% (active)
Cc1nc(Cl)c2c(n1)N(C)c1ccc(Cl)cc1C(C)C2 (stereo not given)	67.1%
Oc1ccc(CN(Cc2ccc(C(F)(F)F)cc2)Cc2ccc(O)c3ncccc23)c2cccnc12	4.04% (active)
O=C(/C=C/c1cn(-c2ccccc2)nc1-c1ccc([N+](=O)[O-])cc1)c1ccc(Cl)cc1	39.5%
C#CC#CC#CC#CC#CC#CC#CC#CC[C@H]1OC[C@@H](COC(=O)O[C@@H](C(=O)O[C@H]2C[C@@]3(O)[C@@H](OC(=O)c4ccccc4)[C@@H]4[C@]5(OC(C)=O)CO[C@@H]5C[C@H](O)[C@@]4(C)C(=O)[C@H](OC(C)=O)C(=C2C)C3(C)C)[C@@H](NC(=O)c2ccccc2)c2ccccc2)O1	14.2%
CCN1C(=O)N(CC)C2C1NN=c1s/c(=C\c3cnc(C)n3C)c(=O)n12 (stereo not given)	-12.2% (active)
COc1ccc(C(=O)/C=C/C23c4ccccc4C(c4ccccc42)C2C(=O)NC(=O)C23)cc1 (stereo not given)	98.7%
Cc1cc2nc(CN)[nH]c2cc1C	103%
CC/C=C\C[C@H](O)C/C=C1/C(=O)C=C[C@@H]1C/C=C\CCCC(=O)OC(C)C	-17% (active)
COc1ccc(NC(=O)[C@H](C)NC(=O)OC(C)(C)C)cc1C(=O)Nc1cccc(-c2cc(=O)c3c(OC)c(OC)c(OC)cc3o2)c1	4.39% (active)
CC(C)c1ccc(S(=O)(=O)NC(=O)NC2CCCC2)cc1	96.2%

SMILES	growth
O=S(=O)(Nc1ccc(F)cc1)c1ccc(-c2cnc(C3CC3)o2)cc1	4.54% (active)
COc1ccc(-c2cnc3c(-c4cccc5ncccc45)cnn3c2)cc1	57.1%
CCc1nn2c(-c3ccccc3)c(-c3cc(OC)c(OC)c(OC)c3)nc2s1	66%
CN1CCN(Cc2ccc(NC(=O)c3cncc(C#Cc4cnc(N)c5ccc(F)cc45)c3)cc2C(F)(F)F)CC1	-34.4% (active)
Nc1c(C(=O)Nc2ccccn2)sc2nc3c(cc12)CCCCC3	27.7%
C=C(C)[C@@H]1CC[C@]2(CNCCO)CC[C@]3(C)[C@H](CC[C@@H]4[C@@]5(C)CCC(N)[C@@](C)(CO)[C@@H]5CC[C@]43C)[C@@H]12 (stereo not given in full)	-86.8% (active)
O=c1[nH]c(Cc2nc3ccccc3s2)nc2cc(Br)ccc12	92.4%
COc1ccc(C(=O)/C=C/c2c(Cl)c3c(c(OC)c2Cl)OCC(=O)N3)cc1	12.4%
O=S1(=O)CC(Br)C(Br)C1 (stereo not given)	37% and 75.6%
CCN(CC)CCOc1ccc(/C(=C(\Cl)c2ccccc2)c2ccccc2)cc1	-60% (active) and -6.23% (active)
COc1cc2nc(N3CCC[C@@H](NC4=CC(=O)c5ccccc5C4=O)C3)nc(N)c2cc1OC	-51.3% (active)
CN(C)c1nc(-c2cccs2)n2nc(-c3ccc(Cl)cc3)cc2n1	33.6%
C=C(C)C1CCC(=C)C2CCC3(C)OC12/C=C(/COC(C)=O)CCC3O (stereo not given)	115%
COc1ccc(C(=O)Cn2c(C(=O)c3ccc(Cl)cc3)nc3ccccc32)cc1	63.9%
CCSc1nc(Nc2ccc(S(=O)(=O)Nc3ccon3)cc2)c(C#N)c(-c2cccc(Br)c2)n1	85.1%
O=C(Nc1ccccc1Cl)Oc1ccc(-c2ccccc2)cc1	115%
Oc1ccccc1C=Nc1ccccc1N=Cc1ccccc1O.[Cu+2]	47.5%
NC(N)=NC(N)=Nc1cc2ccccc2c2ccccc12	-14.2% (active)
O=C(O)/C=C\C(=O)Nc1ccc2c(c1)Cc1cc(F)ccc1-2	109%
CCCCCCCCCCSC(=N)N	-83.1% (active)
